# Compounds without any hit were thinned out: in the full panel of roughly 79,000, 15% have a hit. A number with no mark means an inactive call. The source made the active and inactive calls. No stated cut-off is given here; in the data, active means growth inhibition above about 70%; inactive means the rest.
# What was measured:
# [1] = NCI Yeast Anticancer Drug Screen. Data for the rad52 strain (AID 147);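 further: 0% = growth of vehicle-treated control cultures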; conditions: S. cerevisiae rad52 mutant growth inhibition, stronger effect = higher value
# Outline: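 Genetically altered yeast (DNA damage repair defect) treated with compound; inhibition calculated relative to vehicle.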
# [2] = NCI Yeast Anticancer Drug Screen. Data for the wt1 strain (AID 149);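 further: 0% = growth of vehicle-treated wt1 cultures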; conditions: S. cerevisiae wt1 strain (SPY 50644) growth inhibition, stronger effect = higher value
# Outline: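 Readout: yeast growth inhibition, normalised to vehicle controls, in the wt1 strain exposed to test compounds.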
# [3] = NCI Yeast Anticancer Drug Screen. Data for the rad50EPP+ strain (AID 151);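 further: 0% = growth of vehicle-treated control cultures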; conditions: S. cerevisiae rad50 mutant strain, stronger effect = higher value
# Outline: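 Strain rad50EPP+; compound exposure; % growth inhibition vs vehicle.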
# [4] = NCI Yeast Anticancer Drug Screen. Data for the mgt1 strain (AID 153); conditions: S. cerevisiae mgt1 mutant growth inhibition, stronger effect = higher value
# Outline: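 Read-out: yeast growth inhibition vs vehicle control. Strain mgt1, drawn from a panel altered in DNA damage repair or cell cycle control.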
# [5] = NCI Yeast Anticancer Drug Screen. Data for the rad50 strain (AID 155);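 further: 0% = growth of vehicle-only cultures of the same strain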; conditions: S. cerevisiae rad50 strain growth inhibition, stronger effect = higher value
# Outline: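 Compounds were tested on a yeast strain with an engineered DNA damage repair alteration; the reported value is growth inhibition normalised to vehicle treatment.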
# [6] = NCI Yeast Anticancer Drug Screen. Data for the mec2-1 strain (AID 157); conditions: S. cerevisiae mec2-1 strain, stronger effect = higher value
# Outline: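 Cells of the genetically defined mec2-1 yeast strain are incubated with test compound. Inhibition of growth is calculated against vehicle-treated controls.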
# [7] = NCI Yeast Anticancer Drug Screen. Data for the rad14 strain (AID 159);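 further: 0% = growth of vehicle-treated control cultures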; conditions: S. cerevisiae rad14 strain growth inhibition, stronger effect = higher value
# Outline: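 Compound-treated yeast with a defined DNA-repair lesion; growth inhibition normalised to vehicle-treated cultures.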
# [8] = NCI Yeast Anticancer Drug Screen. Data for the sgs1 mgt1 strain (AID 161);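 further: 0% = growth of cultures given vehicle only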; conditions: S. cerevisiae sgs1 mgt1 strain, stronger effect = higher value
# Outline: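 Genetically altered yeast, compound exposure, growth inhibition relative to vehicle.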
# [9] = NCI Yeast Anticancer Drug Screen. Data for the CLN2oe strain (AID 163);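 further: 0% = growth of vehicle-only control cultures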; conditions: S. cerevisiae CLN2oe strain, stronger effect = higher value
# Outline: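 Strain altered in cell-cycle control, incubated with compound; growth compared to solvent-treated controls.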
# [10] = NCI Yeast Anticancer Drug Screen. Data for the cln2 rad14 strain (AID 165);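 further: 0% = growth equal to vehicle treated cultures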; conditions: S. cerevisiae cln2 rad14 strain, stronger effect = higher value
# Outline: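 The screen exposed genetically defined yeast (cln2 rad14) to test compounds and scored growth inhibition relative to vehicle-treated controls.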
# [11] = NCI Yeast Anticancer Drug Screen. Data for the bub3 strain (AID 167); conditions: S. cerevisiae bub3 mutant strain, stronger effect = higher value
# Outline: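 Growth of a checkpoint-deficient yeast mutant is measured after compound exposure. Values represent inhibition relative to vehicle.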
# [12] = NCI Yeast Anticancer Drug Screen. Data for the mlh1 strain (AID 171);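 further: 0% = growth of vehicle-treated control cultures of the same strain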; conditions: S. cerevisiae mlh1 strain growth inhibition, stronger effect = higher value
# Outline: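 Yeast screen: mutant strain plus compound, growth scored against vehicle control wells.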
# [13] = NCI Yeast Anticancer Drug Screen. Data for the sgs1 strain (AID 173);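 further: 0% = growth of vehicle-only control cultures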; conditions: S. cerevisiae sgs1 mutant, stronger effect = higher value
# Outline: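 Inhibition of yeast growth served as the measure. The mutant strain was treated with each compound, and growth was normalised to cultures receiving vehicle alone.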
# [14] = NCI Yeast Anticancer Drug Screen. Data for the mlh1 rad18 strain (AID 175); conditions: S. cerevisiae mlh1 rad18 strain growth inhibition, stronger effect = higher value
# Outline: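 Compound-treated yeast growth, normalised to vehicle controls. Strain bears defined DNA repair mutations.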
# [15] = NCI Yeast Anticancer Drug Screen. Data for the rad18 strain (AID 177); conditions: S. cerevisiae rad18 mutant growth inhibition, stronger effect = higher value
# Outline: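 Inhibition values reflect reduced yeast growth compared with vehicle-treated controls, using a strain engineered with a DNA damage repair defect.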
# [16] = at 5.0 µM (retest, dose inferred, filed as 0.5)
# [17] = at 50.0 µM (retest, dose inferred, filed as 5.0)
smiles,measurement,setting,value
COc1c(O)c(C=O)c(Br)c(C=O)c1O,growth inhibition,[1]; at 1.2 µM,2%
same,growth inhibition,[1]; at 3.7 µM,6%
same,growth inhibition,[1]; at 11.0 µM,17%
same,growth inhibition,[1]; at 33.0 µM,49%
same,growth inhibition,[1]; at 100.0 µM,91% (active)
same,growth inhibition,[2]; at 1.2 µM,0%
same,growth inhibition,[2]; at 3.7 µM,5%
same,growth inhibition,[2]; at 11.0 µM,4%
same,growth inhibition,[2]; at 33.0 µM,17%
same,growth inhibition,[2]; at 100.0 µM,68%
same,growth inhibition,[3]; at 1.2 µM,24%
same,growth inhibition,[3]; at 3.7 µM,43%
same,growth inhibition,[3]; at 11.0 µM,75% (active)
same,growth inhibition,[3]; at 33.0 µM,95% (active)
same,growth inhibition,[3]; at 100.0 µM,99% (active)
same,growth inhibition,[4]; at 1.2 µM,-2%
same,growth inhibition,[4]; at 3.7 µM,0%
same,growth inhibition,[4]; at 11.0 µM,8%
same,growth inhibition,[4]; at 33.0 µM,30%
same,growth inhibition,[4]; at 100.0 µM,82% (active)
same,growth inhibition,[5]; at 1.2 µM,4%
same,growth inhibition,[5]; at 3.7 µM,7%
same,growth inhibition,[5]; [16],16%
same,growth inhibition,[5]; at 11.0 µM,15%
same,growth inhibition,[5]; at 33.0 µM,47%
same,growth inhibition,[5]; [17],97% (active)
same,growth inhibition,[5]; at 50.0 µM,98.2% (active)
same,growth inhibition,[5]; at 100.0 µM,86% (active)
same,growth inhibition,[6]; at 1.2 µM,3%
same,growth inhibition,[6]; at 3.7 µM,6%
same,growth inhibition,[6]; [16],16%
same,growth inhibition,[6]; at 11.0 µM,14%
same,growth inhibition,[6]; at 33.0 µM,47%
same,growth inhibition,[6]; [17],98% (active)
same,growth inhibition,[6]; at 50.0 µM,82.1% (active)
same,growth inhibition,[6]; at 100.0 µM,95% (active)
same,growth inhibition,[7]; at 1.2 µM,1%
same,growth inhibition,[7]; at 3.7 µM,4%
same,growth inhibition,[7]; at 11.0 µM,11%
same,growth inhibition,[7]; at 33.0 µM,42%
same,growth inhibition,[7]; at 100.0 µM,83% (active)
same,growth inhibition,[8]; [16],16%
same,growth inhibition,[8]; [17],96% (active)
same,growth inhibition,[8]; at 50.0 µM,99% (active)
same,growth inhibition,[9]; at 1.2 µM,2%
same,growth inhibition,[9]; at 3.7 µM,0%
same,growth inhibition,[9]; at 11.0 µM,17%
same,growth inhibition,[9]; at 33.0 µM,40%
same,growth inhibition,[9]; at 100.0 µM,90% (active)
same,growth inhibition,[10]; [16],12%
same,growth inhibition,[10]; [17],95% (active)
same,growth inhibition,[10]; at 50.0 µM,66.5%
same,growth inhibition,[11]; at 1.2 µM,-4%
same,growth inhibition,[11]; at 3.7 µM,-1%
same,growth inhibition,[11]; [16],-1%
same,growth inhibition,[11]; at 11.0 µM,3%
same,growth inhibition,[11]; at 33.0 µM,54%
same,growth inhibition,[11]; [17],98% (active)
same,growth inhibition,[11]; at 50.0 µM,98.9% (active)
same,growth inhibition,[11]; at 100.0 µM,97% (active)
same,growth inhibition,[12]; at 1.2 µM,5%
same,growth inhibition,[12]; at 3.7 µM,2%
same,growth inhibition,[12]; at 11.0 µM,9%
same,growth inhibition,[12]; at 33.0 µM,43%
same,growth inhibition,[12]; at 100.0 µM,95% (active)
same,growth inhibition,[13]; at 1.2 µM,-2%
same,growth inhibition,[13]; at 3.7 µM,3%
same,growth inhibition,[13]; at 11.0 µM,12%
same,growth inhibition,[13]; at 33.0 µM,53%
same,growth inhibition,[13]; at 100.0 µM,94% (active)
same,growth inhibition,[14]; [16],7%
same,growth inhibition,[14]; [17],98% (active)
same,growth inhibition,[14]; at 50.0 µM,99% (active)
same,growth inhibition,[15]; at 1.2 µM,0%
same,growth inhibition,[15]; at 3.7 µM,-1%
same,growth inhibition,[15]; at 11.0 µM,5%
same,growth inhibition,[15]; at 33.0 µM,24%
same,growth inhibition,[15]; at 100.0 µM,90% (active)

# — PubChem BioAssay (NCI)
